From PubChem BioAssay
A selection: hits, their analogues and other compounds. The true share with any hit is near 2.8%.
EWS-Fli inh: inhibitors of EWS/Fli oncoprotein transcriptional activity; A673 NR0B1-luciferase reporter, viability-normalised; AID 651661; inhibition, % at 12.6 µM; 350,000 compounds, 0.67% hits;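 active means mean inhibition of at least 50% after viability correction, with every replicate also passing that limit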;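 further: firefly luciferase signal divided by Alamar Blue viability fluorescence both relative to DMSO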
TWEAK-Fn14 inh: inhibitors of TWEAK-Fn14 interaction signaling | TWEAK-stimulated Fn14 reporter cells, luciferase luminescence, 8 h | inhibition, % at 10 µM | AID 1159606 | 360,000 compounds, 2% hits; in the data active means inhibition above about 50%
LGR2 inh: blocks bursicon-induced cAMP signaling via Drosophila LGR2; HEK293 LGR2, CRE-luciferase, bursicon-stimulated, 4 h; inhibition, % at 9.99 µM; 380,000 compounds, 0.35% hits;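 active means drop in luminescence signal, shown as inhibition above about 50% in the replicate tests, limit read from the data, passing the limit was not always enough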;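 further: agonist challenge used bursicon conditioned medium at about half maximal strength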
PAX8 reporter: inhibitors of PAX8 transcriptional activity in RMG-I cells; RMG-I TPO-luciferase reporter, SteadyGlo, 24 h; inhibition, % at 12.6 µM; 360,000 compounds, 1.2% hits; AID 652154;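 active means mean replicate inhibition at least 60% with every replicate also reaching 60%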;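 further: luciferase light reporting Pax8 driven TPO promoter activity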
TROY signal inh: blocks TROY-dependent signaling in reporter cells. Q293 LMP1-TROYcd NF-kB luciferase reporter, 4 h. 360,000 compounds, 0.98% hits. inhibition, % at 10 µM;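 active means compounds whose plate-normalised and pattern-corrected inhibition of the luciferase reporter signal at the single screening dose is 50% or more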
DNA binder FP: small molecule DNA binding by fluorescence polarization | shares compounds with EWS-Fli inh | salmon sperm DNA acridine orange fluorescence polarization | AC35, µM (series often up to 68 µM) | 640 compounds, 2% hits | AID 720586;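 active means fitted curve reaches a 35% signal fall AC35 below twice the sample's top valid tested dose, actives reach about 48 µM in these data; inactive means the rest, including activity in the rising direction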;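 further: lower polarization ratio signals compound binding to DNA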
Of the large screens only hits and unclear results are named; the others gave an inactive call (follow-up assays come after a bar, where shown); ! = not confirmed by another sample.

C=C1C(=O)O[C@H]2[C@H]1[C@@H](O)CC(=C)[C@@H]1CC(=O)[C@@H](C)[C@H]21	none (no result: EWS-Fli inh, LGR2 inh, PAX8 reporter)
C[C@@H]1CCCCO[C@@H](CN(C)Cc2ccc(Cl)c(Cl)c2)[C@H](C)CN([C@H](C)CO)C(=O)c2cc(NS(=O)(=O)c3ccccc3)ccc2O1	PAX8 reporter 93.0 (no result: TWEAK-Fn14 inh, TROY signal inh)
COc1ccc(/C=C2/SC(=S)N(CCCC(=O)Nc3ccccc3C(=O)O)C2=O)cc1	EWS-Fli inh 64, TROY signal inh 75 | DNA binder FP inactive
Cc1ccc(S(=O)(=O)Nc2ccc3c(c2)C(=O)N([C@H](C)CO)C[C@H](C)[C@H](CN(C)Cc2ccc(Cl)c(Cl)c2)OCCCC[C@@H](C)O3)cc1	none (no result: TWEAK-Fn14 inh, TROY signal inh)
Cc1cccc(N2CCN(C3C(=O)Nc4ccccc4-n4nnnc43)CC2)c1C (stereo not given)	EWS-Fli inh 54 (no result: TWEAK-Fn14 inh, TROY signal inh) | DNA binder FP inactive
C=C1C(=O)C=C[C@]2(C)C[C@@H]3OC(=O)[C@](C)(O)[C@H]3C[C@@H]12	EWS-Fli inh 65, TWEAK-Fn14 inh 55, PAX8 reporter 67 | DNA binder FP inactive
CNC(=O)C1(C)Cc2c(-c3ccc4c(c3)OCO4)ccnc2O1 (stereo not given)	none
O=C(c1cc(Cl)ccc1Cl)N1CCN(c2ccccn2)CC1	none (no result: PAX8 reporter)
C[C@H](CO)N1C[C@H](C)[C@H](CN(C)Cc2ccc(C(F)(F)F)cc2)Oc2c(NS(=O)(=O)c3ccc(Cl)cc3)cccc2C1=O	EWS-Fli inh 60 (no result: TWEAK-Fn14 inh, PAX8 reporter, TROY signal inh) | DNA binder FP inactive
COc1ccc(-c2sc3ccccc3c2-c2ccc(OCCN3CCCCC3)cc2)cc1	EWS-Fli inh 59 | DNA binder FP inactive
C[C@@H]1CN([C@@H](C)CO)C(=O)c2cc(NC(=O)NC3CCCCC3)ccc2O[C@@H](C)CCCCO[C@H]1CN(C)Cc1ccc(C(F)(F)F)cc1	PAX8 reporter 78 (no result: TWEAK-Fn14 inh, TROY signal inh)
Cc1nc(N)nc(N)c1/C=C/C(C)(C)c1ccc(Cl)cc1	EWS-Fli inh 59, PAX8 reporter 68 | DNA binder FP inactive
O=C(NC1CCCC1)N[C@H]1CC[C@H](CC(=O)N2CCOCC2)O[C@@H]1CO	none (no result: TWEAK-Fn14 inh, TROY signal inh)
O=C(CCCN1C(=O)/C(=C/c2cccs2)SC1=S)NNC(=O)c1ccccc1O	none (no result: EWS-Fli inh)
O=C(O)c1cc(-c2ccc3c(c2)OCCO3)n[nH]1	none
COc1ccc(-c2cnc3c(NC=O)cc(-c4ccccc4OC)cn23)cc1OC	EWS-Fli inh 58, TWEAK-Fn14 inh 53, PAX8 reporter 100 | DNA binder FP inactive
CC(=C/C(=O)O)/C=C/c1ccc([N+](=O)[O-])cc1	none
Cc1cc(-c2nc3cc(F)ccc3s2)ccc1N	EWS-Fli inh 74, TWEAK-Fn14 inh 75, LGR2 inh 64 | DNA binder FP inactive
COc1cc(CN2CC3(CN(S(=O)(=O)c4cccc(F)c4)C3)c3c([nH]c4cc(OC)ccc34)[C@H]2CO)cc(OC)c1	none (no result: TWEAK-Fn14 inh, TROY signal inh)
C#CCOc1ccc(C2C3=C(COC3=O)Nc3cc4c(cc32)OCO4)cc1OC (stereo not given)	EWS-Fli inh 58.4, PAX8 reporter 86.1
C[C@H]1CN([C@@H](C)CO)S(=O)(=O)c2ccc(C3=CCCCC3)cc2O[C@@H]1CN(C)Cc1ccccn1	EWS-Fli inh 65 (no result: TWEAK-Fn14 inh, TROY signal inh)
CCN1CCN(C(=O)c2ccc(-c3nc4ccccc4s3)s2)CC1	none
Cc1cc(C)cc(C(=O)NC(=S)Nc2ccc(Cc3ccncc3)cc2)c1	EWS-Fli inh 66 | DNA binder FP inactive
O=C(Cc1ccccn1)N[C@H]1CC[C@H](CCn2cc(-c3ccccc3)nn2)O[C@H]1CO	none (no result: TWEAK-Fn14 inh, TROY signal inh)
C[C@@H]1CN([C@@H](C)CO)S(=O)(=O)c2ccc(-c3cncnc3)cc2O[C@@H]1CN(C)C(=O)C1CCCCC1	none (no result: TWEAK-Fn14 inh, TROY signal inh)
COc1ccc2nc(NNC(=O)COc3ccccc3)sc2c1	none
C[C@@H]1CN([C@@H](C)CO)C(=O)Cc2cc(NC(=O)CCCCCC(=O)Nc3ccccc3N)ccc2O[C@H]1CN(C)C(=O)NC1CCCCC1	none (no result: TWEAK-Fn14 inh, PAX8 reporter, TROY signal inh)
O=C(COc1ncnc2ccc(Br)cc12)Nc1ccc(N2CCOCC2)cc1	none (no result: EWS-Fli inh, LGR2 inh)
O=C(NCCc1ccccc1)C(c1cccs1)N(C(=O)c1csnn1)C1CC1 (stereo not given)	none (no result: EWS-Fli inh, LGR2 inh)
COc1cc(C(c2c(C)[nH][nH]c2=O)c2c(C)[nH][nH]c2=O)ccc1OC(C)C	EWS-Fli inh 78 | DNA binder FP inactive
CN1C(=O)C(=O)/C(=C(/O)c2ccccc2)C1c1ccc(Br)cc1 (stereo not given)	none
O=C(O)c1ccc(N/N=C/c2c[nH]c3ccccc23)cc1	EWS-Fli inh 69, LGR2 inh 59, TROY signal inh 53 | DNA binder FP inactive
CCN1[C@@H]2Cn3c(ccc(-c4ccc(F)cc4)c3=O)[C@H]1[C@@H](C(=O)Nc1nccs1)[C@@H]2CO	none (no result: TWEAK-Fn14 inh, PAX8 reporter, TROY signal inh)
O=C(C[C@H]1CC[C@@H](NC(=O)c2ccccc2)[C@@H](CO)O1)NCc1ccc(Oc2ccccc2)cc1	none (no result: TWEAK-Fn14 inh, TROY signal inh)
Cc1nn(-c2ccccc2)c2nc(N)c(C#N)c(-c3ccc(O)c(O)c3)c12	none
COc1ccccc1-c1cn(CC[C@H]2CC[C@@H](NC(=O)C3CCCC3)[C@@H](CO)O2)nn1	EWS-Fli inh 57 (no result: TWEAK-Fn14 inh, PAX8 reporter, TROY signal inh) | DNA binder FP inactive
CN1[C@@H]2c3ccc(-c4ccncc4)c(=O)n3C[C@@H]2[C@@H](CO)[C@@H]1C(=O)N1CCc2ccccc2C1	none (no result: TWEAK-Fn14 inh, TROY signal inh)
CC(C)CC#Cc1ccc([C@@H]2[C@@H](CO)N3CCCCN(S(=O)(=O)c4ccc(F)cc4)C[C@H]23)cc1	EWS-Fli inh 82, PAX8 reporter 91 (no result: TWEAK-Fn14 inh, TROY signal inh) | DNA binder FP inactive
COc1ccc(/C=C2\SC(=S)N(CCCC(=O)NNC(=O)c3ccccc3O)C2=O)cc1	EWS-Fli inh 77, PAX8 reporter 66 | DNA binder FP inactive
CC(C)C(=O)NC(c1ccc(Cl)cc1Cl)c1ccc2cccnc2c1O (stereo not given)	TWEAK-Fn14 inh 103
Cc1ccc(OCCNC(=O)c2cccc(S(=O)(=O)NCc3ccccc3)c2)cc1	EWS-Fli inh 56, TROY signal inh 67 | DNA binder FP inactive
C[C@@H]1CCCCO[C@@H](CN(C)S(=O)(=O)c2cccs2)[C@H](C)CN([C@H](C)CO)C(=O)c2cc(NS(=O)(=O)c3ccccc3)ccc2O1	none (no result: TWEAK-Fn14 inh, TROY signal inh)
CCCCN(C)C(=O)c1cc2cc3ccc(OC)cc3nc2s1	TWEAK-Fn14 inh 74.1 (no result: EWS-Fli inh, LGR2 inh)
CCOC(=O)c1ccc(-n2c(CN3CCN(CC)CC3)nc3ccc([N+](=O)[O-])cc3c2=O)cc1	none
C[C@@H]1CN([C@H](C)CO)S(=O)(=O)c2ccc(C#CCN(C)C)cc2O[C@H]1CN(C)C(=O)C1CCCCC1	none (no result: TWEAK-Fn14 inh, TROY signal inh)
CO[C@H]1CN(C)C(=O)c2cc(NC(=O)C3CCC3)ccc2OC[C@@H](C)N(C(=O)NC(C)C)C[C@H]1C	none (no result: TWEAK-Fn14 inh, TROY signal inh)
C(=N\Nc1ccc2ccccc2n1)/c1ccc2c(c1)OCCO2	EWS-Fli inh 86, TWEAK-Fn14 inh 101, LGR2 inh 88, PAX8 reporter 73, TROY signal inh 88 | DNA binder FP inactive
O=C(C[C@H]1C[C@H]2c3cc(NC(=O)C4CCC4)ccc3O[C@H]2[C@H](CO)O1)NC1CCCCC1	none (no result: TWEAK-Fn14 inh, TROY signal inh)
CN(C)C(=S)N=Nc1[nH]c2ccccc2c1O	EWS-Fli inh 61 (no result: TWEAK-Fn14 inh, LGR2 inh, TROY signal inh) | DNA binder FP inactive
